Experimental data: PubChem BioAssay (NCI)
About 83,000 compounds went through this panel and 20% of them were active in at least one assay; those are over-represented in the sample as a whole.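 How to read the values: 0–100, growth inhibition (40 = 60% inhibited); 0, no net growth; -100 to 0, cell death (-40 = 40% of starting cells died; -100 = all dead).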 Activity calls are given as the source filed them. The calls were made as follows: active = growth percent below 10; inactive = the rest.

Columns and labels:
Experiment in all cases: NCI-60 one-dose screen, 48 h (100 = growth as untreated, 0 = no growth, -100 = all killed)
Details in all cases: 10 µM unless noted
NCI-H23 lung = test system: NCI-H23 lung
NCI-H226 lung = test system: NCI-H226 lung
NCI-H322M lung = test system: NCI-H322M lung
HOP-62 NSCLC = test system: HOP-62 NSCLC
NCI-H460 lung = test system: NCI-H460 lung
NCI-H522 lung = test system: NCI-H522 lung
A549/ATCC NSCLC = test system: A549/ATCC NSCLC
786-0 renal = test system: 786-0 renal
COLO 205 colon = test system: COLO 205 colon
DU-145 prostate = test system: DU-145 prostate
K-562 leukemia = test system: K-562 leukemia
MALME-3M melanoma = test system: MALME-3M melanoma
MDA-MB-231 breast = test system: MDA-MB-231 breast
RXF 393 renal = test system: RXF 393 renal
SF-268 CNS = test system: SF-268 CNS
SF-295 CNS = test system: SF-295 CNS
SF-539 CNS = test system: SF-539 CNS
UACC-257 melanoma = test system: UACC-257 melanoma
M14 melanoma = test system: M14 melanoma

Measured: growth

N/C(=N\C(N)=N\c1nc2ccccc2s1)c1cccc(F)c1
inactive: NCI-H23 lung 76.5% [5 µM] | NCI-H226 lung 90.8% [5 µM] | NCI-H322M lung 92.6% [5 µM] | HOP-62 NSCLC 81.1% [5 µM] | NCI-H460 lung 88.7% [5 µM] | NCI-H522 lung 94.5% [5 µM] | A549/ATCC NSCLC 75.9% [5 µM] | 786-0 renal 107% [5 µM] | COLO 205 colon 106% [5 µM] | DU-145 prostate 104% [5 µM] | K-562 leukemia 89.2% [5 µM] | MALME-3M melanoma 91.5% [5 µM] | MDA-MB-231 breast 78.7% [5 µM] | RXF 393 renal 122% [5 µM] | SF-268 CNS 99.1% [5 µM] | SF-295 CNS 87.8% [5 µM] | SF-539 CNS 100% [5 µM] | UACC-257 melanoma 104% [5 µM] | M14 melanoma 98.4% [5 µM]

CC(C)(C)n1cc(-c2ccnc(NCCCNS(=O)(=O)c3cccc(F)c3)n2)c(-c2ccc(Cl)c(O)c2)n1
inactive: NCI-H23 lung 100% | NCI-H226 lung 107% | NCI-H322M lung 90.9% | HOP-62 NSCLC 111% | NCI-H460 lung 93.6% | NCI-H522 lung 89.9% | A549/ATCC NSCLC 93.6% | 786-0 renal 99.7% | COLO 205 colon 114% | DU-145 prostate 94.4% | K-562 leukemia 59% | MALME-3M melanoma 94% | MDA-MB-231 breast 103% | RXF 393 renal 105% | SF-268 CNS 95.9% | SF-295 CNS 108% | SF-539 CNS 104% | UACC-257 melanoma 114% | M14 melanoma 94.9%

CN(C)CCN(C)c1ccc2ncc(C#Cc3cncc(C(=O)Nc4ccc(CN5CCN(C)CC5)c(C(F)(F)F)c4)c3)n2n1
inactive: NCI-H226 lung 64.3% | NCI-H322M lung 89% | HOP-62 NSCLC 33.6% | NCI-H522 lung 97% | 786-0 renal 90.9% | COLO 205 colon 25.1% | MALME-3M melanoma 61.9% | SF-268 CNS 64.6% | SF-295 CNS 83.8% | UACC-257 melanoma 107%
active: NCI-H23 lung -66.4% | NCI-H460 lung -76% | A549/ATCC NSCLC -40.5% | DU-145 prostate -59.2% | K-562 leukemia 3.58% | MDA-MB-231 breast -53.4% | RXF 393 renal -90.1% | SF-539 CNS -9.03% | M14 melanoma -80.8%

COc1cccc2c1CN(C(=O)c1ccc(O)c(C(=O)N3Cc4ccc(OCCC[P+](c5ccccc5)(c5ccccc5)c5ccccc5)cc4C3)c1)C2
inactive: NCI-H23 lung 75.4% | NCI-H226 lung 86.9% | NCI-H322M lung 99.1% | HOP-62 NSCLC 102% | NCI-H460 lung 61.4% | NCI-H522 lung 78% | A549/ATCC NSCLC 101% | 786-0 renal 103% | COLO 205 colon 54% | DU-145 prostate 89.1% | K-562 leukemia 22.6% | MALME-3M melanoma 70.8% | MDA-MB-231 breast 86.9% | RXF 393 renal 104% | SF-268 CNS 80.5% | SF-295 CNS 76.3% | SF-539 CNS 64.4% | UACC-257 melanoma 44.8% | M14 melanoma 89.3%

CN1CCN(Cc2ccc(NC(=O)c3cncc(C#Cc4cnn5cccnc45)c3)cc2C(F)(F)F)CC1
active: NCI-H23 lung -23.1% | NCI-H226 lung -14% | NCI-H460 lung 3.16% | NCI-H522 lung -58.7% | A549/ATCC NSCLC 5.71% | COLO 205 colon -56.6% | DU-145 prostate 6.94% | K-562 leukemia -11.5% | MALME-3M melanoma -16.7% | MDA-MB-231 breast 5.29% | RXF 393 renal -76.5% | SF-268 CNS -5.38% | M14 melanoma -43.9%
inactive: NCI-H322M lung 19.8% | HOP-62 NSCLC 10.2% | 786-0 renal 27.1% | SF-295 CNS 56.7% | SF-539 CNS 14.8% | UACC-257 melanoma 44.5%

CCOC(=O)c1c(Nc2ccccc2)nn2c(-c3ccc(OC)cc3)ccnc12
inactive: NCI-H23 lung 86% | NCI-H226 lung 93.5% | NCI-H322M lung 87.1% | HOP-62 NSCLC 95.3% | NCI-H460 lung 93.5% | NCI-H522 lung 88.1% | A549/ATCC NSCLC 88.7% | 786-0 renal 64.5% | COLO 205 colon 99.9% | DU-145 prostate 90.8% | K-562 leukemia 45.3% | MALME-3M melanoma 87.6% | MDA-MB-231 breast 79.4% | SF-268 CNS 101% | SF-295 CNS 89.5% | SF-539 CNS 83.8% | UACC-257 melanoma 110% | M14 melanoma 96%
active: RXF 393 renal -2.68%

COc1ccc([C@@H]2[C@@H](O)C(=O)N2c2cc(OC)c(OC)c(OC)c2)cc1F
active: NCI-H460 lung 2.68% | NCI-H522 lung -49.6% | COLO 205 colon -79.8% | K-562 leukemia 8.16% | SF-295 CNS 5.85% | SF-539 CNS -0.902% | M14 melanoma 3.94%
inactive: NCI-H23 lung 15.9% | NCI-H226 lung 36.9% | NCI-H322M lung 52.4% | HOP-62 NSCLC 28.3% | A549/ATCC NSCLC 20.2% | 786-0 renal 10% | DU-145 prostate 12.3% | MALME-3M melanoma 64.1% | MDA-MB-231 breast 21.3% | RXF 393 renal 24.9% | SF-268 CNS 32% | UACC-257 melanoma 58.6%

COc1ccc(OC)c(-c2nc(SCC(=O)c3ccc(Br)cc3)nc(Nc3ccc(S(N)(=O)=O)cc3)c2C#N)c1
inactive: NCI-H23 lung 58.4% | NCI-H226 lung 50% | NCI-H322M lung 81.7% | HOP-62 NSCLC 48.4% | NCI-H460 lung 20.8% | NCI-H522 lung 48% | A549/ATCC NSCLC 67.4% | 786-0 renal 41.4% | COLO 205 colon 68.4% | DU-145 prostate 55.2% | K-562 leukemia 22.5% | MALME-3M melanoma 50.2% | MDA-MB-231 breast 63% | RXF 393 renal 17.3% | SF-268 CNS 56.7% | SF-295 CNS 33.1% | SF-539 CNS 28.4% | UACC-257 melanoma 56.9% | M14 melanoma 42.5%

CC[C@@H](CO)Nc1ccc2ncc(C#Cc3cncc(C(=O)Nc4ccc(CN5CCN(C)CC5)c(C(F)(F)F)c4)c3)n2n1
active: NCI-H23 lung -71.5% | NCI-H226 lung -39.4% | NCI-H322M lung -30.1% | HOP-62 NSCLC -71.7% | NCI-H460 lung -88.8% | NCI-H522 lung -76.1% | A549/ATCC NSCLC -35.3% | 786-0 renal -96.8% | COLO 205 colon -87.2% | DU-145 prostate -82.4% | K-562 leukemia 0.898% | MALME-3M melanoma -82.2% | MDA-MB-231 breast -58.3% | RXF 393 renal -96.2% | SF-268 CNS -60.4% | SF-295 CNS -84.7% | SF-539 CNS -82.1% | UACC-257 melanoma -84.8% | M14 melanoma -92%

COc1cc(OC)c(S(N)(=O)=O)cc1C(=O)/C=C/c1ccc(C)cc1
inactive: NCI-H322M lung 34.6% | HOP-62 NSCLC 11.9% | NCI-H522 lung 11% | A549/ATCC NSCLC 22.5% | 786-0 renal 19.9% | COLO 205 colon 17% | MALME-3M melanoma 72.9% | MDA-MB-231 breast 14.2% | SF-268 CNS 31.6% | SF-295 CNS 23.6% | UACC-257 melanoma 81% | M14 melanoma 41.5%
active: NCI-H23 lung 8.61% | NCI-H226 lung -2.47% | NCI-H460 lung -3.51% | DU-145 prostate 1.29% | K-562 leukemia 7.24% | RXF 393 renal -28.2% | SF-539 CNS 1.82%

N#C/C(=C\c1ccc(-c2ccc(Cl)cc2Cl)o1)c1ccc(F)cc1
inactive: NCI-H23 lung 87.7% | NCI-H322M lung 93.4% | HOP-62 NSCLC 82.2% | NCI-H460 lung 90.7% | NCI-H522 lung 88.1% | A549/ATCC NSCLC 100% | 786-0 renal 94% | COLO 205 colon 100% | DU-145 prostate 102% | K-562 leukemia 92.5% | MALME-3M melanoma 98.7% | MDA-MB-231 breast 83.4% | RXF 393 renal 67.5% | SF-268 CNS 92.3% | SF-295 CNS 99.8% | SF-539 CNS 89.9% | UACC-257 melanoma 104% | M14 melanoma 95.3%
active: NCI-H226 lung 5.86%

Cc1cc2ncc(-c3cc4ccccc4c(N4CCN(C)CC4)n3)nc2cc1C
inactive: NCI-H23 lung 70.7% | NCI-H226 lung 91.9% | NCI-H322M lung 47.7% | HOP-62 NSCLC 82.9% | NCI-H522 lung 75.5% | A549/ATCC NSCLC 54% | 786-0 renal 61.3% | DU-145 prostate 33.6% | MDA-MB-231 breast 18.6% | SF-268 CNS 62.7% | SF-295 CNS 10.2% | UACC-257 melanoma 99.1%
active: NCI-H460 lung -77.9% | COLO 205 colon -57.9% | K-562 leukemia -50.7% | MALME-3M melanoma -69.1% | RXF 393 renal -71.8% | SF-539 CNS -2.53% | M14 melanoma -85.7%

CC(O)c1cc2ccccc2c(=O)o1 (stereo not given)
inactive: NCI-H23 lung 99.8% | NCI-H226 lung 89.2% | NCI-H322M lung 103% | HOP-62 NSCLC 105% | NCI-H460 lung 104% | NCI-H522 lung 98.6% | A549/ATCC NSCLC 102% | 786-0 renal 101% | COLO 205 colon 112% | DU-145 prostate 110% | K-562 leukemia 101% | MALME-3M melanoma 98.2% | MDA-MB-231 breast 103% | RXF 393 renal 129% | SF-268 CNS 98.3% | SF-295 CNS 97.7% | SF-539 CNS 95.2% | UACC-257 melanoma 96.7% | M14 melanoma 107%

CCOC(=O)c1c(Nc2ccccc2)nn2c(-c3ccc(Cl)cc3)ccnc12
active: RXF 393 renal -10.6%
inactive: NCI-H23 lung 73.4% | NCI-H226 lung 58.6% | NCI-H322M lung 86.5% | HOP-62 NSCLC 56.7% | NCI-H460 lung 44.1% | NCI-H522 lung 79.7% | A549/ATCC NSCLC 70.4% | 786-0 renal 64.7% | COLO 205 colon 82.1% | DU-145 prostate 79.5% | K-562 leukemia 81.1% | MALME-3M melanoma 84% | MDA-MB-231 breast 75.4% | SF-268 CNS 77% | SF-295 CNS 77.5% | SF-539 CNS 71.7% | UACC-257 melanoma 104% | M14 melanoma 96.5%

Cc1ccc(C(=O)NN2C(=O)/C(=C/C=C/c3ccco3)SC2=S)cc1
inactive: NCI-H23 lung 96.7% | NCI-H226 lung 96.1% | NCI-H322M lung 85.4% | HOP-62 NSCLC 105% | NCI-H460 lung 88.3% | NCI-H522 lung 83.5% | A549/ATCC NSCLC 82.4% | 786-0 renal 106% | COLO 205 colon 126% | DU-145 prostate 103% | K-562 leukemia 49.3% | MALME-3M melanoma 93.9% | MDA-MB-231 breast 96.7% | RXF 393 renal 131% | SF-268 CNS 96.9% | SF-295 CNS 102% | SF-539 CNS 93.4% | UACC-257 melanoma 91% | M14 melanoma 99.8%
